Source: PubChem BioAssay
Most compounds without a hit are left out; they make up all but 6.6% or so of the library.
Beta apoptosis = beta cell apoptosis inhibition; INS-1E cytokine-induced death, ATP luminescence, 48 h; percent of positive-control rescue, neutral wells zero; protection from apoptosis, % (test concentration not listed); 0.8% of 300,000 active; AID 435005;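 active = Every replicate reaches about 75%, or at least half do and their mean reaches it too, limit read from the data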;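 also: 0% = cytokine-treated negative control wells and 100% = positive control rescue; higher means more ATP so stronger rescue from cytokine killing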
GRIN3A LBD mod = NR3A (human) ligand-binding domain modulation; 2.5% of 340,000 active; AID 1259313; NR3A LBD differential scanning fluorimetry, Tm shift; 0% = protein alone, 100% = glycine-bound protein; Tm shift relative to glycine control, % at 25 µM;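 active = melting temperature shift of at least 10% of the positive control shift, at one fixed dose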
Gli-Sufu block = blocks Gli-Sufu signaling in a luciferase reporter. Sufu-KO-LIGHT fibroblasts, Gli luciferase reporter luminescence. inhibition, % at 5 µM. 0.74% of 340,000 active. AID 588413;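 active = inhibition above about 55%, limit read from the data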;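 also: 0% = DMSO-treated cells and 100% = wells with medium but no cells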
Mdm2 MdmX PPI = inhibitors of human Mdm2/MdmX interaction | 3% of 330,000 active | SaOS-2 split-luciferase Mdm2/MdmX complementation, luminescence | AID 485346 | inhibition, % at 8 µM;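 active = inhibition of at least 50% at 8 µM in the primary screen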
Target sequence (O15151 whole entry, looked up): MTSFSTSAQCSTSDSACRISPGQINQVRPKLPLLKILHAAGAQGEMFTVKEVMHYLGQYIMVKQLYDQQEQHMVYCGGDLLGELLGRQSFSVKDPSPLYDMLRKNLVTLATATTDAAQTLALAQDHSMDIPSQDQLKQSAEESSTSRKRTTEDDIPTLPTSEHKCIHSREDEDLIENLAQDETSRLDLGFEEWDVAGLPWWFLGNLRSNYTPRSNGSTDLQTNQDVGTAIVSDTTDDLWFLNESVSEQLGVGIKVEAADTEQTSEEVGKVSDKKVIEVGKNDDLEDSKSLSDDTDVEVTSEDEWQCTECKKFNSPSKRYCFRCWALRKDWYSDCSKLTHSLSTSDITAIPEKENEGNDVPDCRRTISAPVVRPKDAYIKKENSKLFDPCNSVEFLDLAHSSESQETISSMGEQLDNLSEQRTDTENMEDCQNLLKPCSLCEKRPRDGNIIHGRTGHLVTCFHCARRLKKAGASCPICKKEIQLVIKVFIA
Target sequence (Q00987 whole entry, looked up): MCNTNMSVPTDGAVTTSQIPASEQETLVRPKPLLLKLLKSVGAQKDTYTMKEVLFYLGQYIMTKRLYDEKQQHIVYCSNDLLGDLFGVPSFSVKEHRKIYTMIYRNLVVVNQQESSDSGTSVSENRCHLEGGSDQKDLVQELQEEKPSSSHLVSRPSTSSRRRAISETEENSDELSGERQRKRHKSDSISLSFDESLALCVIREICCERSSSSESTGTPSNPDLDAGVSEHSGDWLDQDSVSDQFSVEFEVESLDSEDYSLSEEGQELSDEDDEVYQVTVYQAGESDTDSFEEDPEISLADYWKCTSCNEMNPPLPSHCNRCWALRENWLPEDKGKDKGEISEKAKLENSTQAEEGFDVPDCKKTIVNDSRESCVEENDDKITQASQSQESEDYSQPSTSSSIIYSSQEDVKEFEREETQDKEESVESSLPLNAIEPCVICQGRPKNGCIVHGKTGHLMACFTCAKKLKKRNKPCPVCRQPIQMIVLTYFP
CSC inhib = cancer stem cell inhibition; cancer stem cell-like cells viability, luminescence; inhibition, % at 7.5 µM; 1.1% of 300,000 active; in the data active = inhibition above about 75%; tested in HMLE shEcad cells
MPTP block = blocks calcium-induced mitochondrial swelling | isolated mouse mitochondria, Ca2+ swelling absorbance, 30 min | inhibition, % at 10 µM | 1.4% of 360,000 active;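 active = inhibition of 50% or more, scaled per plate between neutral and stimulator controls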;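 also: 0% = DMSO wells given calcium and 100% = 1 mM EGTA wells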
Mdm2 MdmX conf = confirmation of human Mdm2/MdmX interaction inhibitors; Mdm2-MdmX binding, luminescent assay; inhibition, % at 8 µM; shares compounds with Mdm2 MdmX PPI; 55% of 10,000 active; in the data active = inhibition above about 40%
FLuc counter = full-length luciferase inhibition in Mdm2/MdmX counter-screen | shares compounds with Mdm2 MdmX PPI | SaOS-2 full-length luciferase counterscreen, luminescence | inhibition, % at 8 µM | 77% of 6,200 active | AID 504607;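 active = mean inhibition at 8 µM reaching about 37%, which flags the compound as non-specific, limit read from the data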;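 also: p53-null SaOS-2 cells with luciferase driven by a doxycycline-inducible promoter; compound on cells about two nights before reading with doxycycline added after day one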
The depositor's hits bear a star; u = inconclusive; x = not tested or not shown.

SMILES	Beta apoptosis	GRIN3A LBD mod	Gli-Sufu block	Mdm2 MdmX PPI	CSC inhib	MPTP block	Mdm2 MdmX conf	FLuc counter
CC(=O)Nc1ccc(NC(=O)C(C)OC(=O)c2cccs2)cc1 (stereo not given)	2.5	0.3	-6.6	16.1	x	-0.6	x	x
COc1ccccc1C(=O)Nc1nnc([C@H]2C[C@H](O)[C@@H](CO)O2)s1	x	x	x	x	x	-0.1	x	x
NC(=O)c1oc2ccccc2c1NC(=O)c1nc2ccccc2s1	-3.6	-14.2	-20.9	-28.9	7.1	-3.0	x	x
COc1ccc2c(c1)c(C(C)=O)c(C)n2-c1ccc(C(C)=O)cc1	x	2.2	-4.2	61.3*	x	1.0	60.6*	40.4*
COc1ccc(NC(=O)Cn2nnc(C(=O)NCc3ccccc3)c2N)cc1Cl	4.6	-4.0	6.4	26.3	-4.0	-0.8	x	x
COCCSc1ccccc1C(=O)Nc1ccc(S(=O)(=O)N2CCOCC2)cc1	-1.7	0.9	1.7	9.8	-16.2	0.7	x	x
N/C(=N\OC(=O)c1ccc([N+](=O)[O-])cc1)c1cccnc1	x	-3.4	-33.7	-40.3	x	0.6	x	x
O=C1C(Cl)=C(NCCN2CCCCC2)C(=O)c2ccccc21	112.2*	-1.0	20.7	98.9*	107.5*	3.3	11.7	x
CN(C)CCNC(=O)c1ccc(COc2ccc(Cl)cc2Cl)cc1	2.1	-2.6	6.0	62.4*	53.8	-5.0	17.6	x
Cc1cccc(N2CCN(C(=S)Nc3ccc4nc(N5CCN(C)CC5)cc(C)c4c3)CC2C)c1 (stereo not given)	10.5	-2.3	11.1	88.1*	u	2.0	60.2*	64.8*
Nc1cnnc(N/N=C\c2ccccc2)c1Cl	-13.9	0.2	-35.6	-28.2	1.1	1.3	x	x
O=C(CSc1nnnn1-c1ccccc1)Nc1ncc(Cc2cccc(Cl)c2Cl)s1	1.5	2.4	5.2	56.2*	5.8	1.9	16.4	x
Nc1ccccc1C(=O)NCC1(c2ccccc2)CCCC1	1.5	1.6	26.0	10.1	7.2	-0.6	x	x
COc1cc(CN2CCC(n3nccc3NC(=O)c3ccc4c(c3)OCO4)CC2)ccc1O	x	0.3	17.7	16.9	-3.8	-0.7	x	x
COc1ccccc1C(=O)NCCC(=O)NC1CCCCCC1	-3.1	0.1	-10.9	11.1	-8.1	0.8	x	x
COC(=O)C1=C(C)N(Cc2ccccc2)C(=NCc2cc(OC)c(OC)c(OC)c2)N[C@H]1c1ccc(Br)cc1	-3.4	-1.4	10.4	68.7*	26.0	29.0	22.1	x
CC(C)c1ccc(O)c(=O)cc1	x	x	x	x	x	0.7	x	x
COc1ccccc1CNc1nc2nc3c(c(=O)n2[nH]1)CCC3	4.3	-1.3	-24.3	20.4	-2.7	0.1	x	x
COc1cccc(-c2cc(-c3cccnc3)c(C#N)c(N)n2)c1	3.6	-0.8	-1.4	21.9	-11.2	0.7	x	x
CC1=CC(C)(C)Nc2ccc(OC(=O)C(C)N3C(=O)c4ccccc4C3=O)cc21 (stereo not given)	-24.0	-1.4	9.3	56.5*	20.3	11.6	21.8	x
CC1(C)CC(Nc2ccc(Nc3ccccc3)cc2)CC(C)(C)N1	24.6	-8.1	12.2	x	7.0	-1.5	x	x
Cc1cccc(C)c1OCCCCN1CCNCC1	-7.6	-0.8	16.5	19.2	35.3	2.6	x	x
Cc1cccc(-n2ncc3c(=O)[nH]c(SCC(=O)NCCC4=CCCCC4)nc32)c1	-3.3	-1.2	9.8	90.4*	x	0.3	5.3	x
c1ccc(-c2cnc(C3CCCCC3)o2)cc1	x	-0.5	-21.3	x	x	-0.3	x	x
COC(=O)c1cccc(-n2c(=O)n(Cc3ccccc3)c(=O)c3[nH]cnc32)c1C	0.0	1.2	4.5	19.6	-22.5	-0.7	x	x
SMILES	Beta apoptosis	GRIN3A LBD mod	Gli-Sufu block	Mdm2 MdmX PPI	CSC inhib	MPTP block	Mdm2 MdmX conf	FLuc counter
COC(=O)c1ccc(NC(=O)c2cc3sccc3n2C)cc1	0.2	1.9	-25.9	x	-5.3	-1.5	x	x
O=C(Nc1nc(-c2ccccn2)cs1)Nc1ccc(F)cc1F	77.0*	14.0*	-0.1	58.6*	-13.7	-0.3	44.5*	50.8*
Cn1c(-c2ccccc2F)cc2onc(-c3ccccc3)c2c1=O	6.9	-0.8	-57.3	-18.5	-1.6	-0.3	x	x
Fc1ccccc1NC(=S)NCCc1cccc(Cl)c1	1.3	-11.7	43.0	-11.9	10.0	3.8	x	x
CCc1sc(C(=O)NCCc2ccc(S(N)(=O)=O)cc2)cc1Br	-3.2	-3.2	1.8	-18.6	-12.8	-1.0	x	x
Oc1ccc(Br)cc1-c1nc2cnccn2c1NC1CCCC1	-7.3	-3.6	-1.7	78.6*	15.7	20.0	57.1*	20.4
c1nc(CCO[C@H]2CCCCO2)cc2cc3c(cc12)OCO3	-2.2	1.8	-34.6	55.6*	-2.3	-1.1	34.9	x
O=C(N/N=C/c1cnc(N2CCCCC2)s1)c1ccc(C(F)(F)F)cc1	103.8*	-1.2	-14.7	68.9*	19.8	-0.1	58.1*	37.4*
COCC(=O)N1CCC(Oc2ccc(C(=O)N[C@H](C(=O)OC)C(C)C)cc2)CC1	x	5.3	0.0	16.5	-15.8	1.3	x	x
CCc1ccc(NC2=NCC(c3ccccc3)S2)cc1 (stereo not given)	10.3	-12.1	43.9	-110.4	0.7	15.7	x	x
Cn1c2ccccc2c(=O)c2c(=O)n(C3CCCCC3)c(-c3cccs3)nc21	42.3	-5.4	18.9	58.5*	50.1	-0.1	69.3*	62.6*
COCCN1C(=S)N[C@@H](c2cccc(F)c2)C(C(=O)OC)=C1C	-9.4	x	x	59.4*	27.2	x	27.1	x
Oc1ccc(CNc2ccccc2)c2cccnc12	105.4*	-6.1	3.9	85.9*	19.0	5.6	44.0*	50.9*
CCCCN1C(=O)C(CC(=O)NCc2cccs2)CC(C(=O)N(CC)CC)=C1C (stereo not given)	x	x	x	x	x	0.1	x	x
Cn1cnc(S(=O)(=O)N2CCN(C(c3ccc(F)cc3)c3ccc(F)cc3)CC2)c1	-1.0	5.1	-22.6	-1.0	2.9	-0.4	x	x
